The values below come from PubChem BioAssay AID565 (University of Pittsburgh Molecular Library Screening Center, 2006).

SMILES strings stand for the structures. About 1,200 (1.8%) of roughly 65,000 compounds were called active. Cut-off read from the data, not from the text of the source: active = inhibition above about 50%; inactive = the rest. The full list was thinned out, with actives kept by preference.

The target of the assay is Gag-Pol polyprotein (Human immunodeficiency virus type 1 group M subtype B (isolate HXB2)) (UniProt P04585). Put plainly: HIV-1 RT RNase H inhibitors, primary screen, biochemical, fluorescence (AID 565). The settings on record: RT-RNase H RNA/DNA duplex cleavage, at 10 µM, stronger effect = higher value.
Take `O=C(Cn1nnc(-c2ccccc2)n1)NCc1ccc2c(c1)OCO2`: the inhibition was -23.7% (inactive).

As for `CCCOC(=O)CC1C(=O)NCCN1Cc1ccc(F)cc1` (stereo not given), the inhibition is 15.5% (inactive).

Regarding `Cc1cc(C)c2c(n1)nn1c(-n3ccnc3)cc(C)nc21`, the inhibition is -11.4% (inactive).

As for `CCC(CC)C(=O)Nc1cc(C(=O)OC)cc(C(=O)OC)c1`, the inhibition is -9.62% (inactive).

As to `Nc1ccc(-c2nnc(-c3ccc(-c4ccccc4)cc3)o2)cc1`, the inhibition was 80.5% (active).

In the case of `O=C(Nn1cc(C(=O)N2CCN(c3ccccc3F)CC2)c2ccccc2c1=O)c1cnccn1`, the inhibition is -2.41% (inactive).

With `c1coc(-c2nc3nc4ccccc4n3nc2-c2ccco2)c1`, the inhibition is -3.81% (inactive).

On to `O=c1c2ccccc2nc(CSc2nnnn2-c2ccccc2)n1-c1ccccc1`, for which the inhibition was 52% (active).

Turning to `FC(F)(F)c1nnc2sc(-c3ccco3)nn12`, the inhibition is -2.16% (inactive).

Turning to `CCOC(=O)c1c(NC(=O)CSc2nnc(Cc3csc(N)n3)n2C)sc(C)c1C`, the inhibition is -19.7% (inactive).

Take `Cc1cccc(-n2c(C)nc3cc(C(=O)N4CCC5(CC4)OCCO5)ccc32)c1`: the inhibition was 3.01% (inactive).

In the case of `CCN(CC)S(=O)(=O)c1ccc2nc(COC(=O)c3n[nH]c4ccccc34)[nH]c2c1`, the inhibition was 55.6% (active).

On to `CCOC(=O)C(C(=O)OCC)C(C#N)c1ccccc1` (stereo not given), for which the inhibition was -13.1% (inactive).

On to `CCOCCCNC(=O)Cc1cc(=O)[nH]c(=O)[nH]1`, for which the inhibition was 5.5% (inactive).

Turning to `CN(c1ccccc1)c1ccc(/C=c2\s/c(=C(/C#N)C(=O)C(C)(C)C)n(Cc3ccco3)c2=O)cc1`, the inhibition is 71.8% (active).

For `Cc1ccc2c(c1)N(CCCC(=O)NCc1cccnc1)C(=O)CO2`, the inhibition is -14.5% (inactive).

In the case of `Nc1cc(=O)nc(SCc2ccccc2)n1Cc1ccco1`, the inhibition was -80.9% (inactive).

For the compound `Cc1nc2nc(CSc3nc4ccccc4s3)cc(=O)n2[nH]1`, the inhibition was 4.18% (inactive).

With `CC(C)(C)NC(=O)C(c1ccco1)N(Cc1ccc2c(c1)OCO2)C(=O)Cn1nnc2ccccc21` (stereo not given), the inhibition was 9.38% (inactive).

As to `O=C(Nc1ccc(-c2nnc(-c3ccccc3)o2)cc1)c1ccc(Br)o1`, the inhibition is -4.57% (inactive).

Regarding `CCN(CC)c1ccc2cc(C(=O)O)c(=O)oc2c1`, the inhibition is -8.5% (inactive).

With `CCOc1ccc(Cn2c(SCCCCC#N)nc3c2c(=O)n(C)c(=O)n3C)cc1OCC`, the inhibition is 29.2% (inactive).

With `Cc1ccc(C(=O)CSc2nnc(Cn3nnc4ccccc43)n2C)cc1`, the inhibition is -1.04% (inactive).

Take `COCCCNC(=O)COc1cc(C)c(Cl)c(C)c1`: the inhibition is -96.5% (inactive).

For `Cc1nn2c3ccccc3nc2n(C)c1=O`, the inhibition is -8.5% (inactive).

Take `Cc1csc(NC(=O)CN2CCCCCC2)n1`: the inhibition was 7.02% (inactive).

As to `CCc1nc(Nc2ccc3nccnc3c2)c2oc3ccccc3c2n1`, the inhibition was -0.27% (inactive).

Regarding `c1ccc(Cc2nn3c(Cn4cnc5ccccc54)nnc3s2)cc1`, the inhibition was 82.6% (active).

For `CCOC(=O)N1CCN(CC(=O)n2c(C)c(C)c3ccccc32)CC1`, the inhibition is -3.69% (inactive).

Turning to `CCc1nnc(NC(=O)CSc2nnc(Cc3ccccc3)n2-c2ccc(OC)cc2)s1`, the inhibition was 10.7% (inactive).

Consider `Cc1cc(=O)n2nc(N3CCCC(C(=O)NCCC4=CCCCC4)C3)sc2n1` (stereo not given), for which the inhibition was -4.48% (inactive).

For the compound `C#CCN1C(=O)C(O)(CC(=O)c2cc(OC)ccc2OC)c2ccccc21` (stereo not given), the inhibition was -25.6% (inactive).

Regarding `CCC1(C)N(O)C(C)(C)C(c2ccc(OC)cc2)=[N+]1[O-]` (stereo not given), the inhibition was -6.14% (inactive).

`O=c1c2ccccc2[nH]c(=S)n1CCN1CCC(=C(c2ccc(F)cc2)c2ccc(F)cc2)CC1`: the inhibition is 53.2% (active).

Turning to `CCn1c(=N)c(S(=O)(=O)c2ccc(F)cc2)cc2c(=O)n3ccccc3nc21`, the inhibition was 2.52% (inactive).

As to `COc1c(C)cccc1C(=O)Nc1cc(Cl)ccc1N1CCOCC1`, the inhibition was -7.75% (inactive).

For the compound `COc1ccc(Cl)cc1NC(=O)c1oc(C)nc1C`, the inhibition is 12.9% (inactive).

Regarding `CC(=O)N1CCN(CCN=CC2=C(O)CC(C)(C)CC2=O)CC1`, the inhibition was -3.55% (inactive).

For `CCN(CC)S(=O)(=O)c1ccc2nc(CSc3nnnn3-c3ccc(O)cc3)[nH]c2c1`, the inhibition is 10.6% (inactive).

As for `CC(=O)Nc1ccc(-c2nn3c(C)nnc3s2)cc1C`, the inhibition was -4.83% (inactive).

As to `CCC1=[N+]([O-])C(C)(/C(C)=N\O)N(O)C1(C)C` (stereo not given), the inhibition was 50.7% (active).

As for `CCCOC(=O)Nc1ccccc1C(N)=O`, the inhibition is -29.1% (inactive).

On to `CN1CCc2c(sc3c2c(NCc2ccco2)nc2nnnn23)C1`, for which the inhibition is 1.26% (inactive).

On to `CC(=O)Oc1ccc(C)cc1N1C(=O)c2ccc(C(=O)O)cc2C1=O`, for which the inhibition is -4.48% (inactive).

Consider `Cc1nc2ccc(C(=O)N3CCSCC3)cc2s1`, for which the inhibition was -8.86% (inactive).

Take `Cc1nc(NC(=O)CCC(=O)O)sc1C(=O)N(C)C`: the inhibition was 0.73% (inactive).

Regarding `CCOC(=O)c1sc(NC(=O)C(CC)Sc2nccn2C)nc1C` (stereo not given), the inhibition was 7.42% (inactive).

Take `Oc1ccc2nc(Cc3ccccc3)[nH]c2c1`: the inhibition is -7.13% (inactive).

Consider `CC(C)(C)c1cc(C(=O)NCc2cccnc2)ccn1`, for which the inhibition was 3.16% (inactive).

On to `CCOC(=O)CNC(=O)c1nn(-c2cccc(OC)c2)c(=O)c2ccccc12`, for which the inhibition was -9.52% (inactive).

On to `Cc1cccn2c(=O)c3cc(C(=O)NCc4ccccn4)n(C)c3nc12`, for which the inhibition is -10.5% (inactive).

Consider `Cc1cc(C(F)(F)F)nn1-c1nc(-c2ccco2)cc(C(F)(F)F)n1`, for which the inhibition was 94.4% (active).

For `CCOC(=O)Cn1c(SC)nc2sc3c(c2c1=O)CC(C)(C)OC3`, the inhibition was -12.4% (inactive).

Turning to `Cc1ccccc1NC(=O)c1ccccc1`, the inhibition is -3.87% (inactive).

Consider `CC(Sc1nncn1C)C(=O)Nc1ccccc1-c1ccccc1` (stereo not given), for which the inhibition was -1.62% (inactive).

Consider `COCCN(C(=O)CCC(=O)Nc1ccccn1)C(C(=O)NCCC(C)C)c1ccc(OC)cc1` (stereo not given), for which the inhibition was 3.89% (inactive).

In the case of `COc1cc(C2C(C(=O)c3ccc(C)o3)=C(O)C(=O)N2Cc2cccnc2)ccc1O` (stereo not given), the inhibition is 5.97% (inactive).

As for `Cc1ccc(S(=O)(=O)C2(S(=O)(=O)c3ccc(C)cc3)CCCC2)cc1`, the inhibition is -7.65% (inactive).

Regarding `CCOC(=O)C1CCN(Cc2coc3ccc(Cl)cc3c2=O)CC1`, the inhibition is 2.73% (inactive).

As for `COC(=O)Nc1nc2ccc(Sc3ccccc3)cc2[nH]1`, the inhibition is 82.8% (active).

As for `COCCNC(=S)c1ccc(OC)cc1`, the inhibition is 88.3% (active).

Regarding `CCc1nnc(NC(=O)CSc2nnc(-c3ccncc3)n2Cc2ccccc2)s1`, the inhibition is -7.97% (inactive).

As for `CCC1(C)Cc2c(sc3nc4n(c(=O)c23)CCCS4)CO1` (stereo not given), the inhibition is -2.87% (inactive).

Turning to `COc1ccccc1NC(=O)CSc1nc2sc(C)c(C)c2c(=O)n1Cc1ccco1`, the inhibition was 9.92% (inactive).

As to `COCc1cc(C)nc(Nc2cc(C)ccc2C)c1C#N`, the inhibition is -17% (inactive).

On to `O=C(NCc1ccccn1)c1ccc2nc(-c3ccco3)c(-c3ccco3)nc2c1`, for which the inhibition is 87.7% (active).

Turning to `CCN(CC)c1ccc2oc(=O)c(C)nc2c1`, the inhibition is 68.2% (active).

Regarding `O=C(O)c1cccc2c1C(=O)N(C1CCCCC1)C2`, the inhibition was -4.3% (inactive).

For the compound `CCOC(=O)c1ccc(CS(=O)c2ccc(Cl)cc2)o1` (stereo not given), the inhibition is -8.12% (inactive).

Regarding `COc1ccc(CCNc2ncnc3nc[nH]c23)cc1OC`, the inhibition was -5.66% (inactive).

As for `COc1cc(-c2nn3c(-c4cccc(C)c4)nnc3s2)cc(OC)c1OC`, the inhibition is -7.33% (inactive).

Turning to `Cc1cc(C)c(C#N)c(SCc2ccccc2C(=O)O)n1`, the inhibition is -5.35% (inactive).

As for `O=C(Nc1nc(-c2ccncc2)cs1)C1COc2ccccc2O1` (stereo not given), the inhibition was 83.8% (active).

Take `COc1ccc(-c2nn3c(-c4ccccc4)nnc3s2)cc1OC`: the inhibition was -38.4% (inactive).

On to `CCCCC(=O)N1CC2(C)CN(C(=O)CCCC)CC(C)(C1)C2=O`, for which the inhibition is -4.52% (inactive).

In the case of `CC1CCc2c(sc(NC(=O)c3ccc(Cn4cc(Br)cn4)o3)c2C(N)=O)C1` (stereo not given), the inhibition is 88.6% (active).

Turning to `COC(=O)c1sc(=S)n(-c2ccccc2)c1N`, the inhibition is 88.6% (active).

As to `COc1ccc(OC)c2c(N)c(C#N)c(C(F)(F)C(F)(F)F)nc12`, the inhibition was -3.29% (inactive).

Consider `CCc1ccc2oc(=O)cc(CN3CCCCC3C)c2c1` (stereo not given), for which the inhibition is -13.3% (inactive).

Regarding `COc1ccc(Nc2oc(-c3ccccc3Cl)nc2C#N)cc1`, the inhibition is 54.5% (active).

Consider `CC1CCCN(C(=O)Cn2c(=O)oc3ccccc32)C1` (stereo not given), for which the inhibition was 7.78% (inactive).

As for `O=C(NCCC1=CCCCC1)C1CCN(Cc2cnn(-c3ccccc3)c2-n2cccc2)CC1`, the inhibition was -3.34% (inactive).

As for `CCOC(=O)c1c(-n2cnnn2)sc(C)c1C`, the inhibition is 70.4% (active).

In the case of `COc1ccc(CCn2c(=N)c(C(=O)NCc3ccco3)cc3c(=O)n4cccc(C)c4nc32)cc1`, the inhibition was 64.2% (active).

With `N#Cc1nc(-c2ccc(OCc3ccccc3)cc2)oc1NCCCN1CCOCC1`, the inhibition is -42.2% (inactive).

As for `CCCCCn1c(SCCC(C)C)nc2c1c(=O)[nH]c(=O)n2C`, the inhibition was 54.8% (active).

As to `COc1cc2[nH]c(=S)n(CCN3CCCCC3C)c(=O)c2cc1OC` (stereo not given), the inhibition was -11% (inactive).

In the case of `CC(=O)CCS(=O)(=O)c1ccc(C)c(C)c1`, the inhibition is -10.6% (inactive).

`O=C(c1ccccc1)N1CCN(C(=O)N2CCCCC2)CC1`: the inhibition was -10.1% (inactive).

Consider `Cc1ccc(S(=O)(=O)Cn2nnnc2CN2CCN(Cc3ccc4c(c3)OCO4)CC2)cc1`, for which the inhibition is 1.61% (inactive).

Consider `O=C1NC(c2ccncc2)Nc2sc3c(c21)CCCC3` (stereo not given), for which the inhibition was 12.9% (inactive).

In the case of `O=C(CSC1=Nc2ccccc2C2=NC(c3ccccc3)C(=O)N12)NCC1CCCO1` (stereo not given), the inhibition is 2.21% (inactive).

For the compound `Cc1cccc(N=C2NC(=O)CS2)c1C`, the inhibition was -0.31% (inactive).

For `O=C(CN1C(=O)CCC1=O)Nc1ccc(S(=O)(=O)N2CCOCC2)cc1`, the inhibition was -11.6% (inactive).

With `Cc1nn(-c2ccccc2)c(C)c1C(=O)OCC(=O)NC(=O)NC1CCCCC1`, the inhibition is 7.28% (inactive).

`Cc1ccnc(N2CCC(C(=O)NC3CCCCCC3)CC2)n1`: the inhibition was -5.09% (inactive).

For `CCOC(=O)c1sc(/N=C/Nc2nc(C)c(C(=O)OCC)s2)nc1C`, the inhibition is 66.5% (active).

As for `CC(C)CC(=O)N=C1SC2CS(=O)(=O)CC2N1CCc1ccccc1` (stereo not given), the inhibition is -0.09% (inactive).

As for `CCCS(=O)(=O)N1CCCC(C(=O)NCCN2CCCCC2C)C1` (stereo not given), the inhibition was -24.4% (inactive).

Turning to `CCOc1ccc(NC(=O)N2CCN(CC)CC2)cc1`, the inhibition was -4.55% (inactive).

For the compound `COc1ccc(CCNC(=O)c2ccc3c(c2)NC(=O)C(N2CCOCC2)S3)cc1OC` (stereo not given), the inhibition was -10.7% (inactive).

Regarding `CCC(C)Sc1nc2c(c(=O)[nH]c(=O)n2C)n1CC(O)COc1cccc2ccccc12` (stereo not given), the inhibition was 76.5% (active).

As for `COc1ccc(S(=O)(=O)NC2(C(F)(F)F)N=C3SCCN3C2=O)cc1` (stereo not given), the inhibition was -21.6% (inactive).

In the case of `CCn1cc(NC(=O)Nc2ccc(OC)c(OC)c2)c(C(N)=O)n1`, the inhibition is 9.07% (inactive).

Consider `CC(=O)Nc1nonc1-c1nc2ccccc2n1Cc1ccccn1`, for which the inhibition was -10.2% (inactive).

For orientation: inhibition means the change of the read-out against control, counted positive when it falls.
